Assay results reported in the supplement of paper PMC10338343.
± gives the standard deviation.

Key:
[1] = system: MILI (PIWIL2) piRISC loaded with L1MC piRNA (26 nt); experiment: pre-steady-state target cleavage rate (min^-1); guide: L1MC piRNA 5'p-UAACUAAAUACUAUGCAAGCUGUAGG; higher = faster piRNA-guided slicing of the target;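 also: 1 nM active piRISC with 0.1 nM target library at 33 °C single turnover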
Summary of the method: (§1)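 The pre-steady-state cleavage rate was derived from a burst-and-steady-state fit of Cleave-'n-Seq data. For these assays, 1 nM active affinity-purified piRISC loaded with a single synthetic guide was mixed with […] a transcribed, DNA-blocked target RNA library in HEPES–potassium acetate buffer at 33 °C, with or without 500 nM GTSF1 partner protein, for 0–8 or 0–960 min. Sequencing counts of uncleaved targets were normalised to depth and to weakly complementary targets, and k3 was capped at 0.0001 min^-1 after three trials were pooled.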

[2] = system: EfPiwi piRISC loaded with L1MC piRNA (26 nt); experiment: pre-steady-state target cleavage rate (min^-1); auxiliary factor: 500 nM Ephydatia muelleri Gtsf1; guide: L1MC piRNA 5'p-UAACUAAAUACUAUGCAAGCUGUAGG; MIWI and MILI are mouse PIWI proteins and EfPiwi is from a freshwater sponge; tags in brackets are library labels; higher = faster piRNA-guided slicing of the target
Summary of the method: as §1

[3] = auxiliary factor: 500 nM mouse GTSF1
[4] = auxiliary factor: none (no GTSF1)

| Sequence | pre-steady-state target cleavage rate [1, 3] | pre-steady-state target cleavage rate [1, 4] | pre-steady-state target cleavage rate [2] |
| --- | --- | --- | --- |
| UCCUGGUACAGCUUGCGUAGUAUUUAGUUA | 0.219 ± 0.021 | 0.014 ± 0.004 | 0.0273 ± 0.0095 |
| UCCUGGAACAGCUUGCAUAGUGUUUAGUUA | 0.146 ± 0.018 | 0.00335 ± 0.0028 | 0.0084 ± 0.0024 |
| UCCUCGUACAGCUUGCAUAGUAUUUUGUUA | 0.143 ± 0.016 | 0.00289 ± 0.0028 | 0.007 ± 0.0031 |
| UCCUGCUAGACCUUGCAUAGUAUUUAGUUA | 0.171 ± 0.02 | 0.00811 ± 0.0031 | 0.00526 ± 0.0023 |
| UCCUGGAUGUGCUGCAUAGUAUUUAGUUA | 0.0672 ± 0.009 | 0.00895 ± 0.0024 | 0.00571 ± 0.0034 |
| UCCUGGAUGUGCUUGCAUAGUAUUUAGUUC [g2:g20:cont:t1C] | 0.12 ± 0.013 | 0.00589 ± 0.0026 | 0.0175 ± 0.0048 |
| UCCUGGAUGAGCUUGCAUAGUAAUUUAGUUA | 0.0721 ± 0.0082 | 0.00789 ± 0.0023 | 0.00357 ± 0.0029 |
| UCCUGGAUCUGCUUGCAUAGUAUAUAGUUA | 0.191 ± 0.019 | 0.00587 ± 0.0024 | 0.0643 ± 0.018 |
| UCCUCCUACAGCUUGCAUAGUAUUUAUGUUA | 0.162 ± 0.023 | 0.00611 ± 0.0025 | 0.00546 ± 0.0027 |
| UCCUGGUACAGCUGCAUAGUAUUUAGUUA | 0.23 ± 0.016 | 0.0103 ± 0.0029 | 0.00843 ± 0.0034 |
| UCCUCCUACAGCUUGCAAGUAUUUAGUUA | 0.155 ± 0.017 | 0.00449 ± 0.0021 | 0.00641 ± 0.0026 |
| UCCUCCUACACUUGCAUAGUAUUUAGUUA | 0.248 ± 0.016 | 0.00564 ± 0.002 | 0.049 ± 0.015 |
| UCCUGCUAGCAGCUUGCAUAGUAUUUAGUUA | 0.259 ± 0.014 | 0.00955 ± 0.0024 | 0.0598 ± 0.016 |
| UCCUCCUACAGCUUGCAUAGUAUUUAAGUUA | 0.214 ± 0.022 | 0.00686 ± 0.0024 | 0.00943 ± 0.0038 |
| UCCUGGAUGUGCAUGCAUAGUAUUUAGAAA | 0.0733 ± 0.013 | 0.00295 ± 0.0029 | 0.00304 ± 0.0022 |
| UCCUGGUACGCUUGCAUAGUAUUUAGUUA | 0.222 ± 0.034 | 0.0143 ± 0.0047 | 0.00582 ± 0.0027 |
| UCCUGGAUCACCAUGCAUAGUAUUUAGUUA | 0.14 ± 0.019 | 0.00489 ± 0.0025 | 0.013 ± 0.0061 |
| UCCUCCUACAGCUUGCAUAGUAUAUUAGUUA | 0.282 ± 0.019 | 0.00588 ± 0.0024 | 0.0567 ± 0.019 |
| UCCUGGUACAGCUUGCCAUAGUAUUUAGUUA | 0.224 ± 0.059 | 0.00532 ± 0.0033 | 0.0045 ± 0.0021 |
| UCCUCCUACAGCUUGCAUAGUAAUUUGUUA | 0.111 ± 0.021 | 0.00269 ± 0.0026 | 0.00652 ± 0.0028 |

| Sequence | pre-steady-state target cleavage rate [1, 3] | pre-steady-state target cleavage rate [1, 4] | pre-steady-state target cleavage rate [2] |
| --- | --- | --- | --- |
| UCCUGGAUCUAGCUUGCAUAGUAUUUAGUUA | 0.193 ± 0.021 | 0.00722 ± 0.0025 | 0.0755 ± 0.019 |
| UCCUCGUACAGCAUGCAUAGUAUUUAGUUA | 0.262 ± 0.015 | 0.0102 ± 0.0022 | 0.0515 ± 0.013 |
| UCCUGGAUCAGGUUGCAUAGUAAUUAGUUA | 0.152 ± 0.015 | 0.00739 ± 0.0017 | 0.012 ± 0.005 |
| UCCUGGUACAGCUUGCAUAGUAGUUAGUUA | 0.2 ± 0.034 | 0.00513 ± 0.0028 | 0.00515 ± 0.0021 |
| UCCUGGUACAGCUUGCAUAGUAUCUAGUUA | 0.156 ± 0.029 | 0.00431 ± 0.0025 | 0.004 ± 0.0021 |
| UCCUGGAACAGGUUGCUUAGUAUUUAGUUA | 0.253 ± 0.015 | 0.0109 ± 0.0031 | 0.00924 ± 0.0022 |
| UCCUGCUUCAGCUUGCAUAGUAUUUAGUAA | 0.224 ± 0.025 | 0.00397 ± 0.002 | 0.00811 ± 0.0033 |
| UCCUGCAACAGCUUGCAUAGUAUAUAGUUA | 0.36 ± 0.038 | 0.00582 ± 0.0026 | 0.00844 ± 0.0024 |
| UCCUGGUAGACCUUGCAUAGUAUUUAGUUA | 0.221 ± 0.022 | 0.00488 ± 0.0036 | 0.0182 ± 0.0065 |
| UCCUGGAACAGCUUGGAUAGUAUUUAGUAA | 0.198 ± 0.023 | 0.00431 ± 0.0019 | 0.00371 ± 0.002 |
| UCCUGGUACAGCUUGCAUAGUAUAUUGUUA | 0.146 ± 0.042 | 0.00411 ± 0.0035 | 0.00333 ± 0.0026 |
| UCCUGGAUCAGCGUGCAUAGUAUUUAGUUA | 0.225 ± 0.015 | 0.00697 ± 0.0035 | 0.0619 ± 0.012 |
| UCCUGGAAGCAGCUUGCAUAGUAUUUAGUUA | 0.259 ± 0.016 | 0.0136 ± 0.0032 | 0.0569 ± 0.013 |
| UCCUCCUACAGCUUGCAUCGUAUUUAGUUA | 0.129 ± 0.013 | 0.00682 ± 0.0021 | 0.0492 ± 0.014 |
| UCCUGCAUACAGCUUGCAUAGUAUUUAGUUA | 0.554 ± 0.047 | 0.0104 ± 0.0034 | 0.11 ± 0.032 |
| UCCUGGAUGUGGUUGCAUAGUAUUUAGUUA | 0.163 ± 0.022 | 0.0112 ± 0.0031 | 0.00426 ± 0.0039 |
| UCCUGGUACAGCUACCAUAGUAUUUAGUUA | 0.305 ± 0.044 | 0.00616 ± 0.0022 | 0.00432 ± 0.0019 |
| UCCUGGUAGUCCUUGCAUAGUAUUUAGUUA | 0.126 ± 0.018 | 0.00932 ± 0.003 | 0.00556 ± 0.0026 |
| UCCUGGAACUCCUUGCAUAGUAUUUAGUUA | 0.238 ± 0.02 | 0.00487 ± 0.0017 | 0.0352 ± 0.009 |
| UCCUGGUAGAGCUUGCAUAGUAUUUAGUUA | 0.245 ± 0.015 | 0.00842 ± 0.0022 | 0.0138 ± 0.0044 |
